For seven compounds, inhibition results are on record in ChEMBL document CHEMBL1961873, “Compounds: GSK PKIS; Assays: Nanosyn kinase panel” (2012).

Usually inhibition stands for the drop in the measured response relative to a control, in per cent.

In test [1] the target is Calcium/calmodulin-dependent protein kinase type II subunit alpha (Homo sapiens) (UniProt Q9UQM7). As to conditions: at 1 µM.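 Also: reported value is a mean percent inhibition of CAMK2A.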
Test [2] deals with Calcium/calmodulin-dependent protein kinase type II subunit delta (Homo sapiens) (UniProt Q13557). Particulars: at 0.1 µM.
Chain of Calcium/calmodulin-dependent protein kinase type II subunit delta (Homo sapiens) (Q13557 whole entry): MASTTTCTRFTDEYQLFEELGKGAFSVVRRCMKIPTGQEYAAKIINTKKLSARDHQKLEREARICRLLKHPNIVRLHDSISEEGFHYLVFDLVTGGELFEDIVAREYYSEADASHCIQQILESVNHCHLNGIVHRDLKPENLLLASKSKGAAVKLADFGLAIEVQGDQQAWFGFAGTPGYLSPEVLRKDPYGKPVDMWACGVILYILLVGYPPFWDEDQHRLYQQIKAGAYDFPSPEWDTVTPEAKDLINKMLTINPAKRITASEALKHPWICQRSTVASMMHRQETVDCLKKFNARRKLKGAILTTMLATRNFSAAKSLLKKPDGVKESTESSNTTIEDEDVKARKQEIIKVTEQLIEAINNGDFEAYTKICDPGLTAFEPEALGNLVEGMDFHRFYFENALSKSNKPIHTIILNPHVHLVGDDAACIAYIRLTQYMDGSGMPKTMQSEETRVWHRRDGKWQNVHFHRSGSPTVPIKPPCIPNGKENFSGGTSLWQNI
Test [3] shares this target. As to conditions: at 1 µM.
The target of test [4] is T1, Calcium/calmodulin-dependent protein kinase type IV (Homo sapiens) (UniProt Q16566).
T1 sequence (whole entry): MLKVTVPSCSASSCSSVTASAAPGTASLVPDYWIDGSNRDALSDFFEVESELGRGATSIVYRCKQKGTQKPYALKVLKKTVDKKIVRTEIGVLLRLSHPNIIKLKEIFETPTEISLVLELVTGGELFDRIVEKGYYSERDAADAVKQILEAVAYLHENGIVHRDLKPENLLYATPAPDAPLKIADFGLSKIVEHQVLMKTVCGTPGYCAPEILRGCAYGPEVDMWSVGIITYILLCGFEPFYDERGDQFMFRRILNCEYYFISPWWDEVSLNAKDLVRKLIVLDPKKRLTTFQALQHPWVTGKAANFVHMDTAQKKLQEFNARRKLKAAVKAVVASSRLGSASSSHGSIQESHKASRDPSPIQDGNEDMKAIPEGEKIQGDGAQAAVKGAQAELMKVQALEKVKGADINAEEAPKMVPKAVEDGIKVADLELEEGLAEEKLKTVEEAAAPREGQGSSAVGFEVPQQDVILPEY
As to conditions: at 0.1 µM.

Test [5] deals with T1, Calcium/calmodulin-dependent protein kinase type IV (Homo sapiens). Particulars: at 1 µM.
Test [6] has as its target T2, Serine/threonine-protein kinase Chk1 (Homo sapiens) (UniProt O14757).
T2 sequence (whole entry): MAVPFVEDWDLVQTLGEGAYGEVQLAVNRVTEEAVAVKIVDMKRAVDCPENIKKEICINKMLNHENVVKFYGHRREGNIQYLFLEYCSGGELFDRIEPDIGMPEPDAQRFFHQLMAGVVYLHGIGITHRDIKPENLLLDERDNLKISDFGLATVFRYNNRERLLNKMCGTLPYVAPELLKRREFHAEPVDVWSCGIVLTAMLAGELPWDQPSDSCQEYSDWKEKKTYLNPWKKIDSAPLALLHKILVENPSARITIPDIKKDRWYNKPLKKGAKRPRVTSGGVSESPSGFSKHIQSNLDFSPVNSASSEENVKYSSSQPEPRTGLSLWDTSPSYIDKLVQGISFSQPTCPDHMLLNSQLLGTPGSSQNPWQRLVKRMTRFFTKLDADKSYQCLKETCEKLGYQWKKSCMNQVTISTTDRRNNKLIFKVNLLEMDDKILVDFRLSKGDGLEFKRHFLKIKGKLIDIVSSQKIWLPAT
Particulars: at 0.1 µM.

Test [7] deals with T2, Serine/threonine-protein kinase Chk1 (Homo sapiens). As to conditions: at 1 µM.
For test [8], the target named is Serine/threonine-protein kinase Chk2 (Homo sapiens) (UniProt O96017). As to conditions: at 0.1 µM.
Chain of Serine/threonine-protein kinase Chk2 (Homo sapiens) (O96017 whole entry): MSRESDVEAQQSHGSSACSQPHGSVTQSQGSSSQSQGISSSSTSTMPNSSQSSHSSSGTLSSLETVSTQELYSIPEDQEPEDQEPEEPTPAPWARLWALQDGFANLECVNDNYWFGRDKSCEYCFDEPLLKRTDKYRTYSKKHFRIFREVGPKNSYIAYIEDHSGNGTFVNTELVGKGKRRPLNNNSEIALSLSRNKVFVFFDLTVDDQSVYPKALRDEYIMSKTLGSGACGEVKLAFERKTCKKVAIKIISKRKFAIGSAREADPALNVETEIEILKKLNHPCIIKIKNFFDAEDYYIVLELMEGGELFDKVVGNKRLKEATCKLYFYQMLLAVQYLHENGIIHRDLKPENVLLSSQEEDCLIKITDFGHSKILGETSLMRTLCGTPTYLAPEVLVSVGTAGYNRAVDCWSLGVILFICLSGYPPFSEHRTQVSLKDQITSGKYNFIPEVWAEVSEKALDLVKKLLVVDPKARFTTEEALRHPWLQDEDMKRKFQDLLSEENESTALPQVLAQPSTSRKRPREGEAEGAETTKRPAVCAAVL
The target is the same in test [9]. As to conditions: at 1 µM.
The target of test [10] is Death-associated protein kinase 1 (Homo sapiens) (UniProt P53355). Particulars: at 0.1 µM.
Chain of Death-associated protein kinase 1 (Homo sapiens) (P53355 whole entry, looked up): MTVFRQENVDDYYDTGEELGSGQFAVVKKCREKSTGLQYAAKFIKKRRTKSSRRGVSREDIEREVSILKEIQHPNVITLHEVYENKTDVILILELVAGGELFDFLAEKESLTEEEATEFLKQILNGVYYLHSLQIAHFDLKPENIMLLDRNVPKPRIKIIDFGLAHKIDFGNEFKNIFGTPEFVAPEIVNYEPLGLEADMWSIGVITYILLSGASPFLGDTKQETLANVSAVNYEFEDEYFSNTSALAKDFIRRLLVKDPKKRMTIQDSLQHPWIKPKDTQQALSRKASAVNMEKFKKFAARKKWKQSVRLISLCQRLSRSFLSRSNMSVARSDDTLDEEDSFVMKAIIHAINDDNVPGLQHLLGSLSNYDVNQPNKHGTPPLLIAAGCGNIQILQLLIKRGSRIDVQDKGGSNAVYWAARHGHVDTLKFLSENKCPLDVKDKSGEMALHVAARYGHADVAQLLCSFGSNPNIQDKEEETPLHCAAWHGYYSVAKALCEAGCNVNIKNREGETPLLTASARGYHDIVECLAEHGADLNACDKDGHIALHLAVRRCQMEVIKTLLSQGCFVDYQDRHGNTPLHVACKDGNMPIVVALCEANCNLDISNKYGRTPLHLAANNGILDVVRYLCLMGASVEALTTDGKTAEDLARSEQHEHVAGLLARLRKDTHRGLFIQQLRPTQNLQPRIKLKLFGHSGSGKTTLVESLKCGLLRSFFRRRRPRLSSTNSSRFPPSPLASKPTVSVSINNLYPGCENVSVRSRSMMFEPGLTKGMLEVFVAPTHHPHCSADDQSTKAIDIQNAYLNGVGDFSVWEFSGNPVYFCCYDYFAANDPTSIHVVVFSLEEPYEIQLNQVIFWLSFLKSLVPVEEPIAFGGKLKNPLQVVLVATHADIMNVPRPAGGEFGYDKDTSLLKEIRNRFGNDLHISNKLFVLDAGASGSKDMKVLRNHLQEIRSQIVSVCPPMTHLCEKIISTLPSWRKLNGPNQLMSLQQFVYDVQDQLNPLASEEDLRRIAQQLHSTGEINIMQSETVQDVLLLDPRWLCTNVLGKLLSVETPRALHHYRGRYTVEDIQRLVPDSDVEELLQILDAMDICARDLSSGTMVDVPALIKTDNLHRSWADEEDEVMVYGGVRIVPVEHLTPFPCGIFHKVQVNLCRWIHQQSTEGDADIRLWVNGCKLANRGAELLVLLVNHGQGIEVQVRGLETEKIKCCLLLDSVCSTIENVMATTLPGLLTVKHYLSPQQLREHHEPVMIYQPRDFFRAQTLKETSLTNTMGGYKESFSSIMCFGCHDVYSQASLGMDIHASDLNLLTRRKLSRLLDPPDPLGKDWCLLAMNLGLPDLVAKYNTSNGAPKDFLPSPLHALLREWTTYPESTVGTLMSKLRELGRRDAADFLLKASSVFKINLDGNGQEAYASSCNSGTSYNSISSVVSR
The target is the same in test [11]. As to conditions: at 1 µM.
The target in test [12] is T3, Serine/threonine-protein kinase DCLK2 (Homo sapiens) (UniProt Q8N568).
T3 sequence (whole entry): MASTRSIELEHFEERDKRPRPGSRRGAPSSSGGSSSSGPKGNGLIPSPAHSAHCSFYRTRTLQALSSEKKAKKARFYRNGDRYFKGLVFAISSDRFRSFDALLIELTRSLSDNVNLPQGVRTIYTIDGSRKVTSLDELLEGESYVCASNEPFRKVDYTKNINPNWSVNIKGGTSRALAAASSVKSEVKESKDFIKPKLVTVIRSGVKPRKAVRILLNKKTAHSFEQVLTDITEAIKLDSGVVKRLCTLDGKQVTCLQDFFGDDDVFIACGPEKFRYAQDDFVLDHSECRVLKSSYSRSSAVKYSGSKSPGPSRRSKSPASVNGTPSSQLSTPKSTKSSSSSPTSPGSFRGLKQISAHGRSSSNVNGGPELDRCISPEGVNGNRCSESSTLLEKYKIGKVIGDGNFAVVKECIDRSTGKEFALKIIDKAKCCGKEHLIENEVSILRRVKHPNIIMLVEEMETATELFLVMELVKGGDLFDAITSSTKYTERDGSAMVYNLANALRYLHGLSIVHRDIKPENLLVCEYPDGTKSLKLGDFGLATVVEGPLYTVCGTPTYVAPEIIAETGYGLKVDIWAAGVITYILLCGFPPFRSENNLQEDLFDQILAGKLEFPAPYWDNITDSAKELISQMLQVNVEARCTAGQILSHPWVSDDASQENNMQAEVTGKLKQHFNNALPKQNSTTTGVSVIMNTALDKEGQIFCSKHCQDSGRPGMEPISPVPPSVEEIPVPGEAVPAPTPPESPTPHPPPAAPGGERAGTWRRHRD
As to conditions: at 0.1 µM.

Test [13] has as its target T3, Serine/threonine-protein kinase DCLK2 (Homo sapiens). As to conditions: at 1 µM.
Test [14] addresses MAP kinase-activated protein kinase 2 (Homo sapiens) (UniProt P49137). Particulars: at 0.1 µM.
For test [15] the target is unchanged. Particulars: at 1 µM.
In test [16] the target is MAP kinase-activated protein kinase 3 (Homo sapiens) (UniProt Q16644). Particulars: at 0.1 µM.
Test [17] shares this target. As to conditions: at 1 µM.
The target in test [18] is Serine/threonine-protein kinase MARK1 (Homo sapiens) (UniProt Q9P0L2). Particulars: at 0.1 µM.
Chain of Serine/threonine-protein kinase MARK1 (Homo sapiens) (Q9P0L2 whole entry, looked up): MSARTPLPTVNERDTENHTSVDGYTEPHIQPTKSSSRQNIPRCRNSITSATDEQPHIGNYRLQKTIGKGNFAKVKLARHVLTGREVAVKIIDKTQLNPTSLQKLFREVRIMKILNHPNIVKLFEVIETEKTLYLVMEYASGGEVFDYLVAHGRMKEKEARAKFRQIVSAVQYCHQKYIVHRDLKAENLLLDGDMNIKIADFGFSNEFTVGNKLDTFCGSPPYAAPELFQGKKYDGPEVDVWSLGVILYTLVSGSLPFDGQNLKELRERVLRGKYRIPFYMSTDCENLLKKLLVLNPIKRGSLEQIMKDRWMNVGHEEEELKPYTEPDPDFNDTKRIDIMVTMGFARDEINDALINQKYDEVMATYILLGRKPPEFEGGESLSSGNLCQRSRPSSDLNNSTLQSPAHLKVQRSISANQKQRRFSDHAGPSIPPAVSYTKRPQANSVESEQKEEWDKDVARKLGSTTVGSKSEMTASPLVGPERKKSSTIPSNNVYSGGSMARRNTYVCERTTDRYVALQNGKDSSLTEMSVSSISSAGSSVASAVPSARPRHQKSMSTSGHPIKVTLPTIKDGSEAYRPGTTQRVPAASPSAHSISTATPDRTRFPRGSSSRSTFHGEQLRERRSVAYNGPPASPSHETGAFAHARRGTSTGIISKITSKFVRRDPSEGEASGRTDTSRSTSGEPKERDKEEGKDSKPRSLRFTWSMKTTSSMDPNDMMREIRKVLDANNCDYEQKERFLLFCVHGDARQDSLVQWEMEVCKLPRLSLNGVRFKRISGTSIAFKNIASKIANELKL
The target is the same in test [19]. Particulars: at 1 µM.
In test [20] the target is MAP/microtubule affinity-regulating kinase 3 (Homo sapiens) (UniProt P27448). Particulars: at 0.1 µM.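 Also: mean percent inhibition of MARK3 kinase activity, measured within the GSK PKIS screening panel.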
Chain of MAP/microtubule affinity-regulating kinase 3 (Homo sapiens) (P27448 whole entry, looked up): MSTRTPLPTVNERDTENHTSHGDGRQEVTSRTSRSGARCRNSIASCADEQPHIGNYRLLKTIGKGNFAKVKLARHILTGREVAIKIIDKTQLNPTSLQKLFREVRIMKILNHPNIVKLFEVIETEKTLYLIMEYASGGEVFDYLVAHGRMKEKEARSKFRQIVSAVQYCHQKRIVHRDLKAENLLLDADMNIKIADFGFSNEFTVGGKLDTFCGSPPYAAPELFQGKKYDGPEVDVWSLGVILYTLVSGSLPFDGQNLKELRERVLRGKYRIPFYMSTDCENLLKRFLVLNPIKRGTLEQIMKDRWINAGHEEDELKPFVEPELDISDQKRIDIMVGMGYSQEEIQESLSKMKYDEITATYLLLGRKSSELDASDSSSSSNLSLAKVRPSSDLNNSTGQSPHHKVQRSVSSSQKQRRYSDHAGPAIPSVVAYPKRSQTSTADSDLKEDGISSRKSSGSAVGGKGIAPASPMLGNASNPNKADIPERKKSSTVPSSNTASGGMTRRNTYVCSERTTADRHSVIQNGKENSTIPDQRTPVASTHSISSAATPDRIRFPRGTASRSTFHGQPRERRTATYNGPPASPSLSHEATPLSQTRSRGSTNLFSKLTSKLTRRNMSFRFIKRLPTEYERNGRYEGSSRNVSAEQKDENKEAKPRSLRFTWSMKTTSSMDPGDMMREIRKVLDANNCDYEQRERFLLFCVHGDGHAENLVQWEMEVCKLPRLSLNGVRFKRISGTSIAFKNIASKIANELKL

Chain of Calcium/calmodulin-dependent protein kinase type II subunit alpha (Homo sapiens) (Q9UQM7 whole entry): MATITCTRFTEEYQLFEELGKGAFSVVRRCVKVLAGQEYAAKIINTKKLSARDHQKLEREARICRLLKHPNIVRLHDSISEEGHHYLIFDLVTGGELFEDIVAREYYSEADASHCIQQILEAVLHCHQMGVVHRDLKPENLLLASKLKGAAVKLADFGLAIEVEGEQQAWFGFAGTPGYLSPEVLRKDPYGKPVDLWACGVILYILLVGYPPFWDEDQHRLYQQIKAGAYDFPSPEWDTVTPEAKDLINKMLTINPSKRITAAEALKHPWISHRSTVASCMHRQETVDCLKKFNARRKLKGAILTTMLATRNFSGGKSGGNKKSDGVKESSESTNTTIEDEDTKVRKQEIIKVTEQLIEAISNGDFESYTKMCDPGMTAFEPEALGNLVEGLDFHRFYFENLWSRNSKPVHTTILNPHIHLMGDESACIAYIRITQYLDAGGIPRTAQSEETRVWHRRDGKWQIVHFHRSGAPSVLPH
Chain of MAP kinase-activated protein kinase 2 (Homo sapiens) (P49137 whole entry, looked up): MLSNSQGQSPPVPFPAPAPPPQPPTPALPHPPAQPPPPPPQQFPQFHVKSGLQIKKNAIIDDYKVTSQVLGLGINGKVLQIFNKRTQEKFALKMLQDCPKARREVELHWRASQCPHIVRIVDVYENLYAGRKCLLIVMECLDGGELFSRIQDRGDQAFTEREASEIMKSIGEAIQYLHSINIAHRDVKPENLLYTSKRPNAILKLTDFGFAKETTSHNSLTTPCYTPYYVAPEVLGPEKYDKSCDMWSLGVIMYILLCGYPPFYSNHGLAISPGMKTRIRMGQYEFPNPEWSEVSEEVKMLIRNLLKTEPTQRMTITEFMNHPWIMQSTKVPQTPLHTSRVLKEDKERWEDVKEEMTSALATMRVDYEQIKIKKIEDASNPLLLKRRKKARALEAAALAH

On to `OCc1ccc(-c2nc(-c3ccccn3)c(-c3ccc4c(c3)OCO4)[nH]2)cc1`, for which the inhibition in test [1] was 5.43%; in test [2], 4.96%; in test [3] it was 4.65%; in test [4] it was 0.02%; in [5] it was -0.32%; in test [6] it was 3.36%. For the same compound, the inhibition in test [7] stood at 3.17%; in test [8] it was 3.25%; in [9] it was 4.36%; in test [10], 4.31%; in test [11], 6.09%; in test [12] it was 2.19%. The inhibition turned out to be 2.76% in test [13]; 1.95% in test [14]; 1.87% in [15]; 3.91% in test [16]; 6.87% in test [17]; 4.66% in test [18]. Moreover, the inhibition in test [19] came out at 4.32%; in [20], 4.6%.

In the case of `CN(C)C(=O)O[C@@H]1CN[C@@H](C#Cc2cc3ncnc(Nc4ccc(OCc5cccc(F)c5)c(Cl)c4)c3s2)C1`, the inhibition is 1.65% in [1]; 1.47% in test [2]; 2.72% in [3]; 0.93% in [4]; 0.99% in test [5]; -0.23% in test [6]. In addition, the inhibition in [7] was found to be 0.16%; in test [8] it was 0.47%; in [9] it was 1.66%; in test [10], 0.93%; in test [11], 1.85%; in test [12], 1.22%. The inhibition in test [13] was 0.53%; in [14], -2.43%; in [15] it was -0.13%; in test [16], 2.61%; in test [17] it was 3.12%; in test [18], 0.76%. Besides, the results for the inhibition in test [19] and in test [20] were 0.76% and 2.16%, respectively.

With `Cc1cc(-c2ccccn2)cc(C)c1/C=C/c1cncc(-c2nn[nH]n2)c1`, the inhibition is 1.59% in [1]; 2.75% in test [2]; 5% in test [3]; -1.17% in [4]; -1.4% in [5]; 4.62% in test [6]. Moreover, the inhibition is 4.81% in test [7]; 2.62% in test [8]; 4.43% in test [9]; 6.16% in test [10]; 4.15% in test [11]; -0.19% in [12]. Also, the inhibition is 1.55% in test [13]; 2.23% in test [14]; 2.74% in test [15]; 4.19% in test [16]; 6.94% in test [17]; 1.24% in test [18]. Also, the inhibition is 4.82% in [19] and 2.15% in test [20].

As to `COc1cc(Nc2nccc(-c3cnn4ncccc34)n2)cc(OC)c1`, the inhibition in test [1] is 15.2%; in [2] it was 6.12%; in test [3], 36.4%; in [4], 1.42%; in [5] it was -0.26%; in test [6], -0.97%. Further, the inhibition in [7] is 7.68%; in test [8], 1.81%; in test [9], 14.1%; in [10], 1.9%; in test [11], 1.26%; in [12] it was 4.84%. Also, the inhibition was -3.23% in [13]; 0.26% in [14]; 0.15% in [15]; 0.44% in test [16]; 0.56% in test [17]; 4.67% in test [18]. The results for the inhibition in [19] and in [20] were 32.3% and 6.88%, respectively.

Turning to `N#Cc1c(NC(=O)c2ccccc2F)sc2c1CCCC2`, the inhibition in [1] was -0.29%; in test [2], -2.56%; in [3], 1.91%; in test [4], 0.87%; in test [5] it was 1.11%; in test [6], -0.69%. In addition, the inhibition in [7] was -3.66%; in [8], -0.83%; in test [9] it was -2.63%; in test [10], -1.42%; in test [11], -2.35%; in test [12], -1.75%. Also, the inhibition in [13] was 0.7%; in test [14] it was -1.29%; in [15] it was -0.76%; in test [16], -0.73%; in test [17] it was -1.26%; in [18] it was 1.09%. The inhibition in test [19] is 2.84%; in [20], -2.32%.

Regarding `Cc1cc(Cl)cc2c1NC(=O)C2=NNc1ccc(S(N)(=O)=O)cc1`, the inhibition is 0.96% in test [1]; 2.57% in test [2]; -0.12% in [3]; -0.56% in test [4]; -3.46% in test [5]; 2.43% in test [6]. Besides, the inhibition amounted to 2.86% in [7]; 1.38% in test [8]; 2.55% in test [9]; 2.88% in [10]; 3.49% in [11]; 1.05% in test [12]. Moreover, the inhibition is 6.07% in [13]; 1.56% in test [14]; 1.44% in test [15]; 0.78% in test [16]; 2.25% in test [17]; 2.46% in test [18]. In addition, the inhibition in test [19] was 4.87%; in test [20], 3.64%.

As for `Cc1ccc2c(c1)/C(=N/Nc1ccc(S(N)(=O)=O)cc1)C(=O)N2`, the inhibition in [1] amounted to 2.25%; in test [2], 1.2%; in test [3], 3.28%; in test [4], 1.05%; in test [5], 2.05%; in test [6], 0.25%. Also, the inhibition was found to be 3.5% in test [7]; 0.04% in test [8]; 0.67% in [9]; 0.46% in [10]; 1.29% in test [11]; 6.62% in test [12]. In addition, the inhibition is -0.15% in test [13]; -0.81% in test [14]; -0.37% in test [15]; 2.9% in test [16]; 1.35% in test [17]; 0.5% in [18]. Further, the inhibition in test [19] was 3.86%; in [20], -0.22%.
